Hits are enriched below; roughly 12% of the tested compounds scored in any of these assays.
G9a inh = blocks human histone lysine methyltransferase G9a | G9a H3K9 monomethylation, AlphaScreen, 2 h | Q96KQ7 | AID 504332 | Potency, µM (highest dose often 102 µM), usual class: inhibitors | 350,000 compounds, 8.8% hits; note: nearly all actives have a fitted effect of over 75% in size
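AlphaScreen read-out: biotin-H3K9 peptide (500 nM) methylation by 20 nM enzyme with 20 uM SAM, 2 h at room temperature after 15 min compound preincubation; anti-monomethyl H3K9 antibody plus donor/acceptor beads, 10 min dark.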
BAZ2B block = blocks human BAZ2B. AlphaScreen BAZ2B-H3K14Ac peptide displacement. Q9UIF8. 360,000 compounds, 4.4% hits. Potency, µM (titrated, usually from 114 µM), actives largely listed as inhibitors; note: nearly all actives have a fitted effect of over 60% in size
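BAZ2B (50 nM) with biotin-H3(5-23)K14Ac peptide (50 nM) in PBS pH 7.4, 0.01% Tween-20, preformed 30 min, then compound 30 min at room temperature; top concentration 110uM. AlphaScreen streptavidin donor/nickel chelate acceptor beads (10 ug/mL final), 20 min dark, signal read.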
Sfp PPTase inh = blocks B. subtilis Sfp PPTase activity | Q9F4F7 | Biochemical Sfp PPTase activity, qHTS | Potency, µM, usual class: inhibitors | 310,000 compounds, 3.5% hits | AID 1490;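 note: the enzyme is Sfp with the accession as filed and its product quenches rhodamine fluorescence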
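Fluorescence-quenching assay with 15 nM Sfp, 5 uM rhodamine-CoA and 12.5 uM BHQ-2-labelled ybbR peptide in pH 7.6 Hepes/MgCl2 buffer. Enzyme was pre-incubated with compound for 15 min at room temperature. Rate was taken from the 30-min fluorescence change (525/598 nm).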
HP1b chromo inh = blocks HP1-beta chromodomain binding to methylated histone tails; 390,000 compounds, 0.56% hits; AlphaScreen HP1-beta / biotin-H3K9me3 peptide binding; AID 540317; Potency, µM (series often up to 114 µM), actives largely listed as inhibitors; P83916; note: nearly all actives have a fitted effect of over 70% in size
Target sequence (P83916 whole entry, looked up): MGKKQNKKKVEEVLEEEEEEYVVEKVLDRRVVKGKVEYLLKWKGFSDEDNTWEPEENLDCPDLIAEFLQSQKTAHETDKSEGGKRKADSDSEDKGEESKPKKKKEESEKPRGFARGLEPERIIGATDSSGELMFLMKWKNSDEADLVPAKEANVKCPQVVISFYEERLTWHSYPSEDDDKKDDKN
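Compound inhibition of the preformed complex between 50 nM HP1-beta and 50 nM biotinylated H3K9me3 peptide was read by AlphaScreen. Buffer was PBS pH 7.4 with 0.01% Tween-20. Incubations ran 30 min at room temperature, with 10 ug/mL donor/acceptor beads.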
JMJD2A Tudor = inhibitors of human JMJD2A Tudor domain; O75164; AlphaScreen JMJD2A-Tudor / H3K4me3 peptide binding; Potency, µM (highest dose often 114 µM), usual class: inhibitors; 390,000 compounds, 4.4% hits; AID 504339; note: nearly all actives have a fitted effect of over 50% in size
L3MBTL1 inh = blocks human L3MBTL1; AlphaScreen L3MBTL1–H3K9me1 peptide binding; Potency, µM (top dose mostly 57.1 µM), actives largely listed as inhibitors; 230,000 compounds, 0.66% hits; AID 485360; Q9Y468; note: nearly all actives have a fitted effect of over 60% in size
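First, the protein-peptide complex forms for 30 min at room temperature (L3MBTL1 50 nM, biotinylated H3K9me1 peptide 75 nM). Next, compounds are pin-transferred and incubated 30 min. Finally, AlphaScreen beads are added and read after 30 min.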
Sfp PPTase conf = Sfp phosphopantetheinyl transferase inhibition, confirmation. Sfp PPTase enzymatic assay, qHTS titration. shares compounds with Sfp PPTase inh. Potency, µM (series often up to 114 µM), actives largely listed as inhibitors. AID 2701. 380 compounds, 79% hits
Target sequence (Q9F4F7 whole entry, looked up): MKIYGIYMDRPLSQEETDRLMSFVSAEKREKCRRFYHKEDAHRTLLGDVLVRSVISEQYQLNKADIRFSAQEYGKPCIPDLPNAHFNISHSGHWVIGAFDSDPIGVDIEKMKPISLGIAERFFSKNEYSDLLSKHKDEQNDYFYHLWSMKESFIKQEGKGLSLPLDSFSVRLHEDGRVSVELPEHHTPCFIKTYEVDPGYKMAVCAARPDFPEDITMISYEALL
Sfp gel assay = Inhibits Bacillus subtilis Sfp phosphopantetheinyl transferase | shares compounds with Sfp PPTase inh | purified Sfp, gel-based phosphopantetheinylation read-out | Potency, µM, actives largely listed as inhibitors | 210 compounds, 20% hits | AID 2707;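 active = potency below 100 µM; inconclusive = dose-dependent response but potency above 100 µM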;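 note: potency is an IC50 for inhibitors of Sfp transfer activity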
Numbers stand for hits; i = inactive; ? = inconclusive; nt = not tested or not shown; [ ] = another dose, or the depositor's remark. Unless noted, calls come from the whole dose curve; as a rule, active = well fitted curve in the direction sought with a large enough effect; inconclusive = small, poorly fitted or top-dose-only effect, or another doubt; inactive = no such curve, though single readings can be large; an effect the other way counts as inactive or inconclusive.

SMILES	G9a inh	BAZ2B block	Sfp PPTase inh	HP1b chromo inh	JMJD2A Tudor	L3MBTL1 inh	Sfp PPTase conf	others
c1cn2cc(CSC3CCCCC3)nc2s1	?	i	3.2µM	i	i	nt	i	Sfp gel assay=i
COc1ccccc1CNC(=O)c1ccc(-c2ccccc2C(F)(F)F)o1	?	i	i	i	i	i	nt
COc1ccc(-c2csc(Nc3ccc(C)cn3)n2)cc1	20µM	?	6.3µM	i	i	i	59µM	Sfp gel assay=i
CC(C)N(C(=O)Nc1ccc2nsnc2c1)C(C)C	nt	i	4.5µM	i	79µM	i	24µM	Sfp gel assay=i
CNC(=O)c1c(N)sc2c1CCCCC2	10µM	i	20µM	nt	nt	i	21µM
CCOC(=O)c1nc(NCc2ccccc2)sc1C	3.5µM	?	8.9µM	?	79µM	nt	8.3µM
O=C(Nc1ccccc1)Oc1ccc[nH]c1=O	?	?	6.3µM	i	i	nt	21µM	Sfp gel assay=i
O=[N+]([O-])c1ccccc1N/N=C\c1ccccc1Cl	i	i	i	i	i	i	nt
Cc1[nH]n(-c2ccccc2)c(=O)c1C(c1ccc(C(=O)O)cc1)c1c(C)[nH]n(-c2ccccc2)c1=O	i	i	i	i	i	?	nt
Cc1ccccc1Cn1ccn(-c2ccc(F)c(F)c2)c(=O)c1=O	?	i	nt	i	i	nt	nt
CCOC(=O)N1CCC(NC(=O)c2cnn(-c3ccc(C)cc3)c2C2CCN(C(=O)OC(C)(C)C)CC2)CC1	i	i	nt	i	i	nt	nt
CCOC(=O)c1c(N)sc2c1CCN(Cc1ccccc1)C2	10µM	nt	10µM	nt	nt	nt	21µM
COc1cccc(NC(=O)Nc2cccs2)c1	10µM	i	11µM	i	i	i	30µM	Sfp gel assay=i
COc1ccc(OC)c(NC(=O)CSc2n[nH]c(-c3ccccc3Cl)n2)c1	i	i	nt	i	i	nt	nt
CC(C)(C)C(=O)Cn1c(=O)n(CCCCCC(=O)NCc2ccc3c(c2)OCO3)c(=O)c2sccc21	i	i	nt	i	i	nt	nt
COc1ccc(S(=O)(=O)N(CC(=O)NC(C)c2ccccc2)c2ccc(C)cc2)cc1OC (stereo not drawn)	?	i	nt	i	i	nt	nt
O=C(NCc1ccco1)c1csc2c1CCCCC2	i[12.7 µM]	i	i	i	i	nt	?	Sfp gel assay=i
COc1ccccc1C=NNC(=O)c1ccncc1	nt	nt	nt	i	i	nt	nt
O=C(N/N=C/c1ccc(O)c([N+](=O)[O-])c1)c1ccncc1	nt	i	?	i	i	nt	nt
O=C(/C=C/c1ccc(Br)o1)NCc1ccccc1	nt	?	6.3µM	i	?	i	17µM	Sfp gel assay=i
O=C(CNC(=O)C(c1ccccc1)c1ccccc1)OCC(=O)c1cccc2ccccc12	nt	nt	nt	i	i	nt	nt
COC(=O)c1cc2ccccc2c(-c2c(O)ccc3ccccc23)c1O	?	?	i	i	?	i	nt
O=c1c2c3nc4ccccc4nc3n(Cc3ccccc3)c2ncn1Cc1ccco1	?	50µM	2.8µM	i	i	nt	5.9µM
Cc1nc2nc(NC(=O)C(C)(C)C)[nH]n2c(=O)c1Cc1ccccc1	i	i	nt	i	i	nt	nt
O=C(CN1C(=O)CC(c2ccco2)Sc2ccccc21)Nc1ccccc1F (stereo not drawn)	?	?	16µM	i	?	i	21µM
SMILES	G9a inh	BAZ2B block	Sfp PPTase inh	HP1b chromo inh	JMJD2A Tudor	L3MBTL1 inh	Sfp PPTase conf	others
Cc1ccc(Cn2c(=S)[nH]c3ccc(N4CCOCC4)cc3c2=O)o1	?	?	2.5µM	?	22µM	i[11.4 µM]	2.6µM
CC(C)c1ccc(NS(=O)(=O)c2ccc(N3C(=O)CCC3=O)cc2)cc1	nt	i	i	i	i	i	nt
OCc1ccc(-c2nn(Cc3ccccc3)c3ccccc23)o1	21µM	40µM	4.5µM	i	i	i	15µM
O=C(O)c1ccccc1NS(=O)(=O)c1cccc(C(F)(F)F)c1	i[2.33 µM]	i	i	i	i	nt	nt
C#C[C@]1(O)CC[C@H]2[C@H]3CCC4=Cc5oncc5C[C@]4(C)[C@@H]3CC[C@]21C	nt	nt	i	nt	nt	nt	nt
Cn1ccnc1SCC(=O)c1c[nH]c2ccccc12	i	i	i	i	?	i	nt
CCc1c(C)sc(NC(=O)c2ccoc2C)c1C(N)=O	7.1µM	?	11µM	28µM	56µM	nt	8.3µM
CC(NC(=O)c1sc2cc([N+](=O)[O-])ccc2c1Cl)C(C)(C)C (stereo not drawn)	1.6µM	i	7.9µM	6.3µM	50µM	i	0.53µM	Sfp gel assay=0.69µM
